Data on 40 compounds can be found in PubChem BioAssay.

SMILES strings stand for the structures. Unmarked numbers belong to inactive results.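 The calls were made as follows, unless noted: active = inhibition over a set limit, the all-compound mean plus 3 SD, in both replicate runs; inconclusive = over that limit in just one replicate run; inactive = at or under that limit in both runs.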

One experiment in a line: inhibitors of the yeast RAM network, pilot screen, dse1pr::URA3 reporter, 5-FOA selection (AID 869).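 Also: 0% = DMSO wells with no growth and 100% = 10 µM 1-NA-PP1 with full growth; RAM network block rescues cells from 5-FOA so hits raise OD615 growth.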 As to conditions: S. cerevisiae dse1pr::URA3 5-FOA growth, OD615, 2 d; at 10 µM; stronger effect = higher value; strain carries analog-sensitive mutant Cbk1 kinase.
What is called inhibition is the relative decrease from the control value, in per cent. Regarding `CC(C)(C)NS(=O)(=O)c1ccc(OCC(=O)Nc2ccc3c(c2)OCCO3)cc1`, the inhibition was 2.62%.

On to `C=C(C)Cn1c(CCNC(=O)C(C)(C)C)nc2ccccc21`, for which the inhibition was 2.33%.

Turning to `Cc1cc2cc(CN(Cc3ccc4c(c3)OCO4)C(=O)c3cnccn3)c3nnnn3c2cc1C`, the inhibition is 2.06%.

Consider `O=C(CN(CC(=O)N1CCOCC1)S(=O)(=O)c1ccc(Br)s1)N1CCOCC1`, for which the inhibition is -0.32%.

On to `Cn1cc(S(=O)(=O)CC(=O)Nc2ccc3c(c2)OCCO3)c2ccccc21`, for which the inhibition was 3.01%.

`CC(=O)c1ccc(N2CCN(C(=O)c3ccc(NC(=O)C4CCCO4)cc3)CC2)cc1` (stereo not given): the inhibition is 2.3%.

As for `COc1cc2c(cc1OC)C(C(=O)Nc1cccc(C)n1)C(c1cccnc1)N(C)C2=O` (stereo not given), the inhibition was 0.58%.

As to `CCOC(=O)c1c(NC(=O)c2ccc(Cl)s2)sc(C)c1C`, the inhibition was 2.4%.

In the case of `CCCC(=O)Nc1cc(C)c(NC(=O)Cc2ccccc2)cn1`, the inhibition was 0.135%.

With `O=C(CCS(=O)(=O)c1ccccc1)Nc1nc2c(s1)COc1ccccc1-2`, the inhibition is 1.32%.

Take `CC(=O)NCC(=O)N(c1c(C)n(C)n(-c2ccccc2)c1=O)C1(C(=O)NC2CCCC2)CCCCC1`: the inhibition is 1.13%.

In the case of `CC(NC(=O)C(C)(C)C)c1nc2ccccc2n1C` (stereo not given), the inhibition was 0.63%.

For the compound `Cc1cccc(N(CC(=O)Nc2c(C)n(C)n(-c3ccccc3)c2=O)S(C)(=O)=O)c1C`, the inhibition was 1.41%.

Turning to `CC(=O)Nc1c(C(=O)c2ccc(F)cc2)oc2ccccc12`, the inhibition is 2.3%.

On to `COc1ccc(NC2=NCC(=O)N2c2ccccc2)c(OC)c1`, for which the inhibition is 1.15%.

Turning to `Cc1c(C(=O)N(C)Cc2ccccc2)oc2ccc(S(=O)(=O)N3CCCC3)cc12`, the inhibition is 0.18%.

Turning to `COc1ccc2c(c1)-c1nc(NC(=O)c3cccs3)sc1CC2`, the inhibition was 3.16%.

Consider `Cc1nc2nc(SCC(=O)N3CCOCC3)nn2c(C)c1Cc1c(F)cccc1Cl`, for which the inhibition is 0.35%.

On to `O=C(CS(=O)(=O)c1cn(Cc2cccc(F)c2)c2ccccc12)N1CCCCC1`, for which the inhibition was 2.04%.

In the case of `COc1ccc(-c2cc3ccccc3n2CC(O)Cn2nc(C)cc2C)cc1` (stereo not given), the inhibition is 0.2%.

As for `NC(=O)C1CCN(C(=O)CCCCCn2c(=O)[nH]c3ccsc3c2=O)CC1`, the inhibition was 0.97%.

For the compound `CC1CCCN(c2nc3c(c(=O)n(C)c(=O)n3C)n2Cc2ccccc2)C1` (stereo not given), the inhibition was 1.67%.

For the compound `O=C(Nc1ccc(Br)cc1Cl)c1cnccn1`, the inhibition was 1.97%.

As to `CCOC(=O)N1CCC(NC(=O)C(Cc2ccccc2)NC(=O)C2CCCCC2)CC1` (stereo not given), the inhibition was 0.04%.

Consider `Cc1c(C(=O)Nc2ccncc2)sc2nc(-c3ccc(F)cc3)cn12`, for which the inhibition was 1.96%.

With `Cc1ccnc(Sc2nc3c(c(=O)[nH]c(=O)n3C)n2CCCc2ccccc2)n1`, the inhibition was 1.6%.

With `CCC(=O)Nc1cc(C)c(NC(=O)c2ccco2)cn1`, the inhibition was 1.52%.

On to `Cc1c(C(=O)NCCC2=CCCCC2)oc2ccc(S(=O)(=O)N3CCOCC3)cc12`, for which the inhibition was 2.62%.

In the case of `COCCn1c(=O)[nH]c2cc(C(=O)NCCN3CCN(c4ccccc4F)CC3)ccc2c1=O`, the inhibition is 1.31%.

Consider `CCOc1cc(CNC(=O)CN2C(=O)c3ccccc3S2(=O)=O)ccc1OC`, for which the inhibition is 1.69%.

Take `O=C(C1=C(O)C(=O)N(CCc2ccccc2)C1c1cccnc1)c1ccco1` (stereo not given): the inhibition was 2.01%.

As to `COCCNC(=O)c1cn(C)c(=O)c2cc(OC)c(OC)cc12`, the inhibition is 1.6%.

`O=C(OCC(=O)N1CCN(C(=O)c2ccco2)CC1)C1=COCCO1`: the inhibition is 2.21%.

With `O=C(c1ccccn1)N1CCN(c2ccc(C(F)(F)F)cn2)CC1`, the inhibition was 1.64%.

As for `OCC1(c2cc(C(F)(F)F)n[nH]2)CCCCC1`, the inhibition was 1.2%.

As for `Cc1c(NC(=O)CCC2CCCCC2)c(=O)n(-c2ccccc2)n1C`, the inhibition was 0.965%.

Regarding `Brc1cc(Br)c2ncnc(N3CCCCC3)c2c1`, the inhibition was 2.7%.

Regarding `Cn1c(=O)[nH]c(=O)c2c1nc(Sc1ncccn1)n2CCCc1ccccc1`, the inhibition was 1.43%.

With `CNC(=O)c1ccc(-c2sc3nc(N4CCOCC4)c4c(c3c2N)CCCC4)o1`, the inhibition is -0.54%.

With `CC(=O)c1cccc(NC(=O)N2CCCC2C(=O)Nc2c(C)cccc2C)c1` (stereo not given), the inhibition was 1.62%.

The next experiment in a line: RAM signaling pathway blockade in yeast – S. cerevisiae, Pdr1DBD-CYC8 efflux-inhibited sensitized strain, primary screen (AID 1298;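 active = RAM network inhibition above 8.4% in each of two replicates, 3 SD over the compound average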;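 also: 0% = DMSO untreated cells without growth and 100% = 10 µM 1-NA-PP1 full growth; higher means more yeast growth rescued from 5-FOA killing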). As to conditions: S. cerevisiae cbk1-as DSE1-URA3 strain, 5-FOA growth OD615, 2 d; at 50 µM; stronger effect = higher value.
Consider `CC(C)(C)NS(=O)(=O)c1ccc(OCC(=O)Nc2ccc3c(c2)OCCO3)cc1`, for which the RAM network inhibition was 7.73%.

In the case of `C=C(C)Cn1c(CCNC(=O)C(C)(C)C)nc2ccccc21`, the RAM network inhibition was 1.51%.

With `Cc1cc2cc(CN(Cc3ccc4c(c3)OCO4)C(=O)c3cnccn3)c3nnnn3c2cc1C`, the RAM network inhibition is 5.81%.

Turning to `O=C(CN(CC(=O)N1CCOCC1)S(=O)(=O)c1ccc(Br)s1)N1CCOCC1`, the RAM network inhibition was 0.11%.

For the compound `Cn1cc(S(=O)(=O)CC(=O)Nc2ccc3c(c2)OCCO3)c2ccccc21`, the RAM network inhibition is 3.07%.

For `CC(=O)c1ccc(N2CCN(C(=O)c3ccc(NC(=O)C4CCCO4)cc3)CC2)cc1` (stereo not given), the RAM network inhibition is 1.4%.

As to `COc1cc2c(cc1OC)C(C(=O)Nc1cccc(C)n1)C(c1cccnc1)N(C)C2=O` (stereo not given), the RAM network inhibition was 6.27%.

Take `CCOC(=O)c1c(NC(=O)c2ccc(Cl)s2)sc(C)c1C`: the RAM network inhibition was 5.6%.

Regarding `CCCC(=O)Nc1cc(C)c(NC(=O)Cc2ccccc2)cn1`, the RAM network inhibition is 2.84%.

For `O=C(CCS(=O)(=O)c1ccccc1)Nc1nc2c(s1)COc1ccccc1-2`, the RAM network inhibition was 3.55%.

`CC(=O)NCC(=O)N(c1c(C)n(C)n(-c2ccccc2)c1=O)C1(C(=O)NC2CCCC2)CCCCC1`: the RAM network inhibition is -0.72%.

As for `CC(NC(=O)C(C)(C)C)c1nc2ccccc2n1C` (stereo not given), the RAM network inhibition was 3.17%.

In the case of `Cc1cccc(N(CC(=O)Nc2c(C)n(C)n(-c3ccccc3)c2=O)S(C)(=O)=O)c1C`, the RAM network inhibition is 5.77%.

As to `CC(=O)Nc1c(C(=O)c2ccc(F)cc2)oc2ccccc12`, the RAM network inhibition is 7.49%.

As to `COc1ccc(NC2=NCC(=O)N2c2ccccc2)c(OC)c1`, the RAM network inhibition is 5.45%.

Take `Cc1c(C(=O)N(C)Cc2ccccc2)oc2ccc(S(=O)(=O)N3CCCC3)cc12`: the RAM network inhibition is 4.09%.

In the case of `COc1ccc2c(c1)-c1nc(NC(=O)c3cccs3)sc1CC2`, the RAM network inhibition was 1.99%.

For the compound `Cc1nc2nc(SCC(=O)N3CCOCC3)nn2c(C)c1Cc1c(F)cccc1Cl`, the RAM network inhibition was 3.17%.

`O=C(CS(=O)(=O)c1cn(Cc2cccc(F)c2)c2ccccc12)N1CCCCC1`: the RAM network inhibition is 3.64%.

`COc1ccc(-c2cc3ccccc3n2CC(O)Cn2nc(C)cc2C)cc1` (stereo not given): the RAM network inhibition is 7.69%.

Take `NC(=O)C1CCN(C(=O)CCCCCn2c(=O)[nH]c3ccsc3c2=O)CC1`: the RAM network inhibition is 3.54%.

On to `CC1CCCN(c2nc3c(c(=O)n(C)c(=O)n3C)n2Cc2ccccc2)C1` (stereo not given), for which the RAM network inhibition was 1.56%.

Take `O=C(Nc1ccc(Br)cc1Cl)c1cnccn1`: the RAM network inhibition is 2.32%.

In the case of `CCOC(=O)N1CCC(NC(=O)C(Cc2ccccc2)NC(=O)C2CCCCC2)CC1` (stereo not given), the RAM network inhibition is 6.59%.

Take `Cc1c(C(=O)Nc2ccncc2)sc2nc(-c3ccc(F)cc3)cn12`: the RAM network inhibition is 8.43%.

`Cc1ccnc(Sc2nc3c(c(=O)[nH]c(=O)n3C)n2CCCc2ccccc2)n1`: the RAM network inhibition is 1.4%.

As to `CCC(=O)Nc1cc(C)c(NC(=O)c2ccco2)cn1`, the RAM network inhibition is 4.21%.

Turning to `Cc1c(C(=O)NCCC2=CCCCC2)oc2ccc(S(=O)(=O)N3CCOCC3)cc12`, the RAM network inhibition is 8.35%.

As to `COCCn1c(=O)[nH]c2cc(C(=O)NCCN3CCN(c4ccccc4F)CC3)ccc2c1=O`, the RAM network inhibition was 9.5%.

As to `CCOc1cc(CNC(=O)CN2C(=O)c3ccccc3S2(=O)=O)ccc1OC`, the RAM network inhibition is 0.32%.

Consider `O=C(C1=C(O)C(=O)N(CCc2ccccc2)C1c1cccnc1)c1ccco1` (stereo not given), for which the RAM network inhibition is 2.81%.

Consider `COCCNC(=O)c1cn(C)c(=O)c2cc(OC)c(OC)cc12`, for which the RAM network inhibition was 7.53%.

Take `O=C(OCC(=O)N1CCN(C(=O)c2ccco2)CC1)C1=COCCO1`: the RAM network inhibition is 3.69%.

For the compound `O=C(c1ccccn1)N1CCN(c2ccc(C(F)(F)F)cn2)CC1`, the RAM network inhibition was 3.84%.

Take `OCC1(c2cc(C(F)(F)F)n[nH]2)CCCCC1`: the RAM network inhibition was -0.68%.

Turning to `Cc1c(NC(=O)CCC2CCCCC2)c(=O)n(-c2ccccc2)n1C`, the RAM network inhibition was 3.28%.

With `Brc1cc(Br)c2ncnc(N3CCCCC3)c2c1`, the RAM network inhibition is 2.58%.

For the compound `Cn1c(=O)[nH]c(=O)c2c1nc(Sc1ncccn1)n2CCCc1ccccc1`, the RAM network inhibition is 7.26%.

Consider `CNC(=O)c1ccc(-c2sc3nc(N4CCOCC4)c4c(c3c2N)CCCC4)o1`, for which the RAM network inhibition is 5.11%.

On to `CC(=O)c1cccc(NC(=O)N2CCCC2C(=O)Nc2c(C)cccc2C)c1` (stereo not given), for which the RAM network inhibition was 3.69%.
